Here are results for 56 compounds from ChEMBL document CHEMBL4513216, “Probing the Open Global Health Chemical Diversity Library for Multistage-Active Starting Points for Next-Generation Antimalarials” (ACS Infect Dis, 2020).

SMILES strings stand for the structures. In all, about 69,000 compounds went through this assay and about 8,600 (12%) showed an effect of 50% or more. This excerpt belongs to a sample that is enriched for strong results.

The assay relates to Plasmodium berghei. Kind of assay: Screen against P. berghei liver stage (PbLuc), transformed with Luciferase, at 10uM. Conditions: tested at 10 uM. Type of assay: functional, HepG2.
Consider `Cc1n[nH]c(C)c1Sc1ccccc1NC(=O)N1CCOCC1`, for which the INHIBITION is recorded as 30.3%. To `Cc1nc(C(=O)N2CCCC2c2c(C)nn(C)c2C)cs1` (stereo unspecified) belongs 13.3%; to `Cc1csc(N2CCCN(C(=O)c3ccsc3)CC2)n1`, -36.4%. Regarding `Cn1cc(CN2CCC3(CC2)CCN(C(=O)c2cscn2)C3)cn1`, the INHIBITION stood at 38.5%. Take `CC(C)c1nn(C)c(N(C)C)c1CNC(C)c1ccc2c(c1)OCO2` (stereo unspecified): the INHIBITION is 22.3%. To `CC1(C)Oc2ccc(S(=O)(=O)NCCCn3ccnc3)cc2NC1=O` belongs 17.4%. To `O=C(Cc1cn2ccsc2n1)N(Cc1ccco1)CC1CCCO1` (stereo unspecified) belongs 7.21%; to `N[C@@H]1CC[C@H](C(=O)NCCn2cc(Cl)cn2)C1`, 60.1%; to `CCN(CC)CCCNC(=O)C(C)n1cc(Br)cn1` (stereo unspecified), -1.33%.

For the compound `O=C(N[C@H]1COC[C@@H]1N1CCCC1)c1csc(-c2cccs2)n1`, the INHIBITION was determined as 34.2%. To `Cc1ccc(CN2CC[C@@H]3[C@@H](CO[C@H]3CN(C)C)C2)o1` belongs 61.1%; to `CCc1nccn1CCC(=O)N1CC(=O)N(c2ccccc2C)CC1C` (stereo unspecified), 49.9%. To `CN(C)S(=O)(=O)NCc1cccnc1Oc1ccccc1F` belongs 5.46%; to `CCCOC(=O)NCCC1CN(c2cnn(C)c(=O)c2)CCO1` (stereo unspecified), 45.3%. To `Cc1ccc(NCCCNC(=O)C2CC3(CCNCC3)CN2C)nc1` (stereo unspecified) belongs 37.1%; to `COCCCN(Cc1ccncc1)c1cc(C)ncn1`, 10%; to `Cc1occc1C(=O)N1CCc2c(CNS(C)(=O)=O)cncc2C1`, 6.55%.

On to `COc1cccc(Nc2nc(C3CCCNC3)c3sc(C)c(C)n23)c1` (stereo unspecified), for which the INHIBITION is on record as 11.65%. To `COc1cc(C(=O)N(Cc2ccc(F)cc2)C2CC2)cc2c1OCCO2` belongs 13.4%; to `CCN1CCC(NC(=O)NCC(O)c2ccc(Cl)c(F)c2)CC1` (stereo unspecified), 43.1%; to `CNC(=O)COC1COC2(CCN(c3ccc(C)nn3)CC2)C1` (stereo unspecified), 54.1%. To `CNC(=O)[C@H]1C[C@H]2CN(Cc3ccc(C)cc3)C[C@@H]1O2` belongs 9.65%; to `COc1ccc(CC2CN(C(=O)c3coc(C)n3)CCO2)cc1` (stereo unspecified), 9.05%. For the compound `Cc1nc(CN2CCc3ncnc(C)c3CC2)cs1`, the INHIBITION was 56.3%. In the case of `CCOc1ccc(C(=O)CCC(=O)N(C)Cc2nc(C)c[nH]2)cc1C`, the INHIBITION is on record as 63.4%. To `CN(C)C(=O)C1(CCCc2ccccn2)CCN1Cc1nccn1C` (stereo unspecified) belongs 5.34%; to `COc1ccccc1C(=O)Nc1cc(CC(C)C)nn1C`, 12.7%; to `COC(=O)CCC(=O)N(Cc1ccc2cc[nH]c2c1)C1CC1`, -8.8%. To `CC(NC(=O)NCCC(=O)OC(C)(C)C)c1nncn1C` (stereo unspecified) belongs 25.4%. To `O=C(c1ccc2c(c1)[nH]c(=O)n2C1CCCC1)N1CCSCC1` belongs -6.72%. As for `CC(c1cccc(S(N)(=O)=O)c1)N(C)CCc1ccccc1` (stereo unspecified), the INHIBITION is on record as 33.6%.

As to `Cc1cccc(CN2C(=O)OCC2CO)c1F` (stereo unspecified), the INHIBITION is -21.8%. To `O=C(O)c1ccc2[nH]cc(CN3CCOCC3)c2c1` belongs -9.76%; to `CNc1ncc(CN2CCC(c3nnsc3S(C)(=O)=O)CC2)cn1`, 21.9%. With `COc1ccc(C[C@H]2CN(c3cc(OC)ncn3)CC[C@@H]2OC)cc1`, the INHIBITION came to 55.5%. To `CCCN1CCCC2(CCN(Cc3noc(C4CCCC4)n3)C2)C1=O` (stereo unspecified) belongs -15.8%; to `CN1CCN([C@@H]2CN(C(=O)c3cc4ccc(F)cc4[nH]3)C[C@H]2O)CC1`, 36%; to `COCC1CN(S(=O)(=O)c2ccc(C)cc2)Cc2c1cnn2C` (stereo unspecified), 34.9%. For `COCCn1c(=O)n(Cc2ccccc2C)c2cc(C(=O)O)ccc21`, the INHIBITION is reported as 29%. Take `CNC(=O)CCc1cc(C2CCCCN2C(C)C)nc(C)n1` (stereo unspecified): the INHIBITION amounted to 15.1%. To `CCOCCCNC(=O)Nc1ccc(F)c(C(N)=O)c1` belongs 7.67%; to `O=C(Nc1ccc(Cl)cn1)c1nn(C2CCS(=O)(=O)C2)c2c1CCCC2` (stereo unspecified), 83.9%; to `Nc1ccc(CC2COc3ccccc3C2)cn1` (stereo unspecified), 56.3%. To `NS(=O)(=O)Cc1cccc(C(=O)N2CCCC(n3cccn3)C2)c1` (stereo unspecified) belongs 14.815%; to `NC(=O)[C@@H]1Cc2ccccc2CN1S(=O)(=O)N1CCCCCC1`, 32%. To `Cc1noc([C@H]2COC[C@H]3CN(C(=O)Cc4ccsc4)C[C@H]32)n1` belongs -32%; to `CC(=O)Nc1ccc(CC(=O)N2CC(S(=O)(=O)C3CCCCC3)C2)cc1`, 13.1%; to `COc1ccccc1OCCN(C)c1cc(C)nc(N)n1`, 26.3%.

For `Cc1ccc(CN(CCCn2ccnc2)Cc2c(F)cccc2F)s1`, the INHIBITION was 94.1%. To `Cc1ccccc1N1CCN(c2cc(N(C)C)ncn2)C(C)C1` (stereo unspecified) belongs 67.4%; to `CNC(=O)C1CCN(C(=O)c2coc(COc3ccc(OC)cc3)n2)C1` (stereo unspecified), -66.3%.

With `c1cnc(N2C[C@H]3CCC[C@@H](CN4CCCC4)[C@H]3C2)nc1`, the INHIBITION is recorded as 9.97%. To `CC(=O)c1cccc(OCCCC(=O)N(C)Cc2cscn2)c1` belongs 5.68%.

On to `c1cc2nc(C3CCNCC3)nn2cc1NC1CCC1`, for which the INHIBITION came out at 40.3%. To `Cc1cc(CN2CCN(C(=O)c3ccc(=O)n(C)c3)CC2)no1` belongs 7.19%. To `COc1cccc(-c2noc(C3CCN(CC(N)=O)C3)n2)c1` (stereo unspecified) belongs 41.2%.
